Shown are actives, neighbours in structure and some others; about 11% of the full set was active somewhere.
IMPase Li inh – membrane-permeable IMPase blocker, potentiated with lithium | CHO-M1 cells, IP1 TR-FRET (IP-One), carbachol + lithium | 210,000 tested, 0.35% active | Potency, µM (series often up to 59.4 µM), actives largely listed as inhibitors | AID 1457; active = well fitted curve in the direction sought with a large enough effect; inconclusive = small, poorly fitted or top-dose-only effect, or another doubt; inactive = no such curve, though single readings can be large; an effect the other way counts as inactive or inconclusive;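 note: IP1 builds up when IMPase is blocked and the TR-FRET signal falls; nearly all actives have a fitted effect of over 50% in size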
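CHO cells stably expressing M1 receptor (2000/well, cultured 16–30 h) treated 30 min at 37C with compound plus low lithium. Cytosolic IP1 by TR-FRET (665/620 ratio and 620 channel) after 10 min lysis; AC50 by Hill fit.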
IMPase inh – membrane-permeable compound that blocks inositol monophosphatase | inhibition (IP1 accumulation), % at 46.1 µM | 120,000 tested, under 10 active | CHO-M1 cells, IP1 accumulation, HTRF TR-FRET ratio; active = well fitted curve in the direction sought with a large enough effect in the signal ratio, not every such curve was filed as active; inconclusive = small, poorly fitted or top-dose-only effect, or a change in a side signal; inactive = no such curve, though single readings can be large or run the other way; the % refers to the signal ratio;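 note: cells stimulated with carbachol in lithium chloride buffer; higher means more IMPase inhibition seen as more IP1 and lower FRET ratio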
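Measured: the HTRF emission ratio (665/620 nm) plus the 620 nm donor channel, each fitted to the Hill equation to give AC50. Cells were CHO-M1 given compounds up to 46 uM and a 30 min carbachol stimulation at 37C.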
HPGD inh – inhibitors of human 15-hydroxyprostaglandin dehydrogenase (HPGD); P15428; purified HPGD, NADH fluorescence kinetic, PGE2 substrate; Potency, µM, most hits filed as inhibitors; 150,000 tested, 4.3% active; AID 894
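20 nM HPGD preincubated 15 min at room temperature with compound in 50 mM Tris-HCl pH 8, 0.01% Tween 20. Started with 1 mM NAD+ and 30 uM prostaglandin E2; NADH fluorescence (360/450 nm) read 5 times over 30-s intervals, last minus first.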
PNC assembly inh – inhibitors of perinucleolar compartment assembly. PC3M PTB-GFP, PNC prevalence imaging, 16 h; active compounds read low. activity change (PNC), negative = inhibition, % at 10 µM. 140,000 tested, 3.1% active. AID 2417;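 active = readout at or below -70, meaning at least 70% loss of cells showing the perinucleolar compartment, a nuclear body marking cancer cells; inconclusive = readout between -30 and a set limit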
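Read-out is percentage of cells bearing a perinucleolar compartment, from automated 20x imaging of fixed, Hoechst-stained PC3M PTB-GFP cells. Cells were seeded 4 h, then exposed 16 h to compound (23 nl of library stock) in duplicate plates.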
12-hLO inh – inhibitors of human 12-lipoxygenase (ALOX12) | P18054 | 150,000 tested, 0.12% active | AID 1452 | Potency, µM (doses to about 57.1 µM), actives largely listed as inhibitors | purified 12-hLO, xylenol orange hydroperoxide absorbance; active = well fitted curve in the direction sought with a large enough effect; inconclusive = small, poorly fitted or top-dose-only effect, or another doubt; inactive = no such curve, though single readings can be large; an effect the other way counts as inactive or inconclusive; note: nearly all actives have a fitted effect of over 55% in size
Target sequence (P18054 whole entry, looked up): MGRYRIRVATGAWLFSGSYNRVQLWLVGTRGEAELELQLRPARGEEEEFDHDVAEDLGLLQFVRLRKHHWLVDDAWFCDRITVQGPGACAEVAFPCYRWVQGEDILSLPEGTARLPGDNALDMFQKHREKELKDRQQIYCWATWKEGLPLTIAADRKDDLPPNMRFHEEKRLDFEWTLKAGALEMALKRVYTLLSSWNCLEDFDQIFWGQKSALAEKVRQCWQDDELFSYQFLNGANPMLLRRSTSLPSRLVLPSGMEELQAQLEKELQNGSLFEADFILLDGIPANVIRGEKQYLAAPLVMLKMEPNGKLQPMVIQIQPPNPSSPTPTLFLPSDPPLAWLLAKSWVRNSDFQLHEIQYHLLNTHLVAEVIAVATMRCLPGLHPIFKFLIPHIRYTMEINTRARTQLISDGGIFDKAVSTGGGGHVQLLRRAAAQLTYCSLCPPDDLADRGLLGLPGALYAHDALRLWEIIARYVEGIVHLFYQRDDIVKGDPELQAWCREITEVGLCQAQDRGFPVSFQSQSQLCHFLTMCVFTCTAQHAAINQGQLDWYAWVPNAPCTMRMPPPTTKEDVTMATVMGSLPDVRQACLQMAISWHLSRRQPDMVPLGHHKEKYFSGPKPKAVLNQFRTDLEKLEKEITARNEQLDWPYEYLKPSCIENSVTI
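Lipoxygenase turnover measured by absorbance at 573 and 405 nm after Fe-XO development. Human 12hLO 150 nM, arachidonate 40 uM, pH 7.0 Hepes buffer with detergent; 15 min compound preincubation, 30 min reaction.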
ALDH1A1 inh – inhibitors of human aldehyde dehydrogenase 1A1. 220,000 tested, 7.3% active. Purified ALDH1A1, NADH fluorescence, propionaldehyde substrate. Potency, µM (titrated, usually from 75.3 µM), usual class: inhibitors. AID 1030. P00352
Numbers stand for hits; - = inactive; ? = inconclusive; . = not tested or not shown; ! = not active in a repeat; [ ] = another dose, or the depositor's remark. Unless noted, calls come from the whole dose curve; as a rule, active = well fitted inhibition curve with a large enough effect (not every such curve was filed as active); inconclusive = small, poorly fitted or top-dose-only effect, or another doubt; inactive = no such curve, though single readings can be large or run the other way.

SMILES | IMPase Li inh | IMPase inh | HPGD inh | PNC assembly inh | 12-hLO inh | ALDH1A1 inh
COCC(C)N=C1NN=C(c2cccs2)C(CC(=O)O)S1 (stereo unspecified) | - | . | . | . | . | 13µM
O=C(O)/C=C/C(=O)NNC(=O)c1cccc(Br)c1 | - | - | - | - | - | 20µM
O=C(CN1CCN(c2ccc(F)cc2)CC1)c1ccc2c(c1)OCO2 | - | - | - | ? | - | 8.9µM
N#CC1(c2ccc(NC(=O)c3ccccc3F)cc2)CCCC1 | - | - | - | ? | - | 5.01µM
CCc1ccc(NC(=O)CSc2nc3ccccc3c(=O)n2CCCC(=O)NCCCN2CCOCC2)cc1 | - | . | . | . | . | -
Cn1c(=O)n(C)c2cc(N3CCOCC3)c(NC(=O)c3ccc(Cl)cc3)cc21 | . | - | . | . | . | .
Cc1ccc(-c2nc(S(=O)(=O)c3ccc(C)cc3)c(N3CCCCC3)o2)cc1 | . | - | . | . | . | .
Cc1cc(NC(=O)CSc2nc3ccccc3c(=O)n2C2CCCC2)no1 | - | - | - | -83 | - | -
Cc1ccc(C2=NOC(=O)/C2=C\C=C\c2ccccc2)cc1 | - | . | . | . | . | 3.5µM
O=S(=O)(c1cccc(-c2n[nH]c(=S)n2C2CCCC2)c1)N1CCOCC1 | - | . | . | . | . | -
CCOC(=O)C(C(=O)OCC)C1CCS(=O)(=O)C1 (stereo unspecified) | - | - | - | -100.0 | - | -
Cc1nc(NCc2ccccc2)c2nc(-c3ccccc3)n(CC(C)(C)CN(C)C)c2n1 | - | . | ? | . | - | ?
O=C1CCCN1CCCNCC(=O)N1c2ccccc2Sc2ccccc21 | - | - | - | - | - | 35µM
CCOc1ccc(/C(O)=C2/C(=O)C(=O)N(CCOCCO)C2c2ccccc2)cc1 (stereo unspecified) | 11.2µM | ? | - | - | - | -
COC(=O)c1ccc(NC(=S)NNC(=O)c2ccccc2)cc1 | - | . | . | . | . | 8.9µM
CCN(C(=O)c1cc2ccccc2oc1=O)c1cccc(C)c1 | - | - | ? | ? | - | 14.1µM
C=C1CSc2nc(=O)c3c4c(sc3n21)CCC4 | - | - | 14µM | - | - | -
c1ccc(SCCSc2ccccc2)cc1 | - | . | - | . | - | -
NC1=NCCCC1 | - | - | - | . | - | -
O=C(O)c1ccccc1C(=O)Nc1n[nH]c(=S)s1 | - | - | 8.9µM | - | ? | 6.3µM
O=C(CC1SC(=Nc2ccccc2)N(Cc2ccccn2)C1=O)Nc1ccc(Br)cc1 (stereo unspecified) | - | . | ? | ? | ? | 7.1µM
COc1ccc(OC)c(C2C=C(C34CC5CC(CC(C5)C3)C4)NC(=S)N2)c1 (stereo unspecified) | - | . | - | ? | 7.08µM | 2.51µM
CCOC(=O)C1CCN(CCC(=O)Nc2ccccc2OC)CC1 | . | - | . | . | . | .
COc1ccc(C(=O)Oc2cc(/C=N/NS(=O)(=O)c3ccccc3)ccc2OC)cc1 | - | - | - | - | - | 3.2µM
CC1CCN(S(=O)(=O)c2ccc3c(c2)oc(=O)n3CC(=O)N2c3ccccc3CC2C)CC1 (stereo unspecified) | - | - | - | - | - | -
SMILES | IMPase Li inh | IMPase inh | HPGD inh | PNC assembly inh | 12-hLO inh | ALDH1A1 inh
COc1cc(/C=C/C(=O)N2CCC=CC2=O)cc(OC)c1OC | - | . | - | . | - | 10µM
CN(Cc1ccccc1)C(=O)CN1C(=O)C2C3C=CC(C3)C2C1=O (stereo unspecified) | - | - | - | - | - | -
N=C1CCC[C@@H]1C(=S)SCCC(N)=O | - | . | - | . | -[11.4 µM] | -[13.5 µM]
O=C(CCCOc1ccc(Cl)cc1Cl)n1nnc2ccccc21 | - | - | 8.91µM | ? | - | -
Cc1ccc(NC(=S)N2CCC(c3ccc(C)cc3)C2)cc1 (stereo unspecified) | - | . | . | . | . | 28.2µM
COc1cc(/C=C(\NC(C)=O)C(=O)Nc2cccc(O)c2)ccc1OC(C)=O | - | . | - | ? | - | 0.089µM
COc1ccc(-c2nc(SCC(=O)Nc3ccc4c(c3)OCO4)c(-c3ccccc3)[nH]2)cc1 | . | - | . | . | . | .
CCCn1c(=O)[nH]c2nc(-c3ccc(S(=O)(=O)O)cc3)[nH]c2c1=O | ? | ? | ? | . | - | ?
CCc1cc2c(=O)c(-c3ccc(F)cc3)c(C)oc2cc1OCC(=O)O | - | . | . | . | . | 35µM
Cc1ccccc1-c1ccc2ncnc(N3CCNCC3)c2c1 | - | . | . | . | . | ?
COCCn1c(=O)c(-c2cc(F)cc(F)c2)nc2cnc(N3CCOCC3)nc21 | - | . | . | . | . | ?
Cc1ccccc1NC(=O)Cn1cnc2c(oc3nc4c(cc32)COC(C)(C)C4)c1=O | - | . | - | - | - | 22µM
O=C(O)[C@@H](O)[C@@H](O)[C@H](O)C(=O)CO | - | . | - | . | -[11.4 µM] | -[13.5 µM]
O=C(NC1CCCCC1)/C(=C/c1ccc(Cl)cc1)NC(=O)c1ccccc1 | . | - | . | . | . | .
CCOC(=O)CS(=O)(=O)c1nc(-c2ccc(F)cc2)cc(C(F)(F)F)n1 | - | - | ? | - | - | ?
CC(=O)c1ccc(OCCCC(=O)n2nnc3ccccc32)cc1 | - | - | 20µM | - | - | -
CCOC(=O)c1c(-c2ccc(OC)cc2)oc2ccc(OCc3ccccc3C)cc12 | . | - | . | . | . | .
CCOC(=O)CSC1=C(C#N)C(c2ccc(C)s2)CC(=O)N1 (stereo unspecified) | - | - | - | -88 | - | -
Cc1ccccc1Cn1nc(C)c(NC(=O)/C=C/c2cnn(C)c2C)c1C | - | . | - | ? | - | -

Assay outcomes (PubChem BioAssay)
